The text below walks through data of PubChem BioAssay.

Assay [1] can be described thus: reducers of endogenous Her2 protein level, primary screen, SKBR3 breast tumor cells, AlphaScreen, ATP viability (AID 461;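 active means Her2 level under about 52% in both replicate screens, with viability over 70% of control, limit read from the data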;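 on Her2 level: lower value means less Her2 protein in the cells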;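 on viability: percent of carrier control wells set as 100% viability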). As to conditions: 18-24 h, measured here: SKBR3 viability, ATP luminescence, at 10 µM. On the technique in general: Alpha assays give light when donor and acceptor beads are brought close together.
Assay [2] has as its target Receptor tyrosine-protein kinase erbB-2 (Homo sapiens) (UniProt P04626). The description is as above. Particulars: 18-24 h, at 10 µM, stronger effect = lower value.
A short description of assay [3]: SK-BR-3 cell growth inhibitors, pilot screen, 24 h, human (AID 572;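 active means viability at or below 10% of carrier control in both of two separate runs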;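 further: compound exposure lasted between 18 and 24 h rather than exactly 24 h; 100% = carrier-treated control wells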). Particulars: SK-BR-3 viability, CellTiter-Glo luminescence, at 10 µM, stronger effect = lower value. For orientation: Cellular ATP, detected with luciferase, serves as a proxy for viable cell number.
A short description of assay [4]: HUVEC growth inhibition – cell-based, human, primary screen (AID 575;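 active means viability at or below 30% in both replicate assays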;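 further: 100% = median of untreated cell wells with 0.1% DMSO on each plate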). Particulars: HUVEC proliferation, CellTiter-Glo luminescence, 72 h; at 10 µM; stronger effect = lower value.
Assay [5] in a line: growth inhibitors of H69AR lung tumor, primary screen, human, duplicate replicates (AID 580;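 active means viability at or under a set limit in both replicates, limit being median viability minus 3 SD, cut at about 48% in these data, passing the limit was not always enough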;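 further: 100% = mean luminescence of untreated wells and 0% = no signal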). As to conditions: H69AR lung tumor cells viability, ATP luminescence, 72 h; at 10 µM; stronger effect = lower value.
The nature of assay [6]: reversal of MRP1-mediated doxorubicin resistance, pilot screen, H69AR cells, doxorubicin co-treatment (AID 601;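 active means viability loss from added drug above about 55%, and viability with drug at most 40%, in both replicates, limit read from the data, passing the limit was not always enough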). Particulars: CellTiter-Glo, 72 h, at 10 µM; for differential viability (reversal): stronger effect = higher value.
Assay [7] in a line: 384-well plate pilot, post-Golgi transport modulator project, inhibition of yeast transport mutant growth (AID 636; in the data active means inhibition above about 31%). Particulars: absorbance 615 nm, about 18 h, stronger effect = higher value.
A short description of assay [8]: growth suppression of yeast trafficking mutant, preliminary HTS, modulators of trafficking downstream of Golgi apparatus project, 1536-format plate, OD 615 nm (AID 637; in the data active means inhibition above about 30%). Particulars: yeast transport mutant growth, absorbance 615 nm, 18 h; stronger effect = higher value.
The nature of assay [9]: OD615 S. cerevisiae growth inhibition, permissive medium, pilot counter-assay, permissive growth control for S. cerevisiae lifespan shortening project (AID 705;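 active means growth inhibition above 25% in both replicates, a cutoff set 3 SD above the mean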). Particulars: OD615, 24 h, at 10 µM, stronger effect = higher value.
The nature of assay [10]: Restrictive medium S. cerevisiae growth inhibition, OD615, pilot screen of yeast lifespan reduction project, restrictive growth control (AID 706;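 active means growth inhibition above a set limit, 3 SD over mean compound inhibition, in both replicates, cut at about 43% in these data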;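 further: modified DeaD lifespan yeast strain shifted to restrictive glucose medium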). Particulars: OD615, 48 h, at 10 µM, stronger effect = higher value.
Assay [11] can be described thus: viability gain of MRP-1-high H69AR cells under doxorubicin, pilot screen, MRP-1 activator project, CellTiter-Glo, duplicate (AID 807;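 active means viability increase at or above a cutoff of the median across tested compounds plus 3 SD, cut at about 8.5% in these data, passing the limit was not always enough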;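 further: compound pretreatment 18-22 h then 72 h combined with doxorubicin; 0% = doxorubicin alone and 100% = vehicle without doxorubicin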). Particulars: H69AR viability with doxorubicin, CellTiter-Glo luminescence; at 10 µM; stronger effect = higher value.
The nature of assay [12]: growth suppression of beta-catenin knockout HCT116, pilot screen, human colon tumor cells (AID 823;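 active means cell viability at or below a set limit in both duplicate runs, the limit being the all-compound median minus 4 SD, cut at about 23% in these data, passing the limit was not always enough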;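 further: 0% = wells killed by 20 µM Hyamine and 100% = untreated DMSO cell wells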). As to conditions: CellTiter-Glo, 60 h, at 10 µM, stronger effect = lower value.
Assay [13] is described as follows: growth suppression of PTEN-deleted HCT116, pilot screen, cell-based, HCT116 clonal line, CellTiter-Glo (AID 824;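 active means viability at or below 27.92% in each of two runs, the all-compound median minus 4 SD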;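 further: 0% = 20 µM Hyamine control and 100% = vehicle cell control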). Particulars: 60 h, at 10 µM, stronger effect = lower value.
Assay [14] is described as follows: inhibitors of the yeast RAM network, pilot screen, dse1pr::URA3 reporter, 5-FOA selection (AID 869).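 Further: 0% = DMSO wells with no growth and 100% = 10 µM 1-NA-PP1 with full growth; RAM network block rescues cells from 5-FOA so hits raise OD615 growth.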 As to conditions: S. cerevisiae dse1pr::URA3 5-FOA growth, OD615, 2 d; at 10 µM; stronger effect = higher value; strain carries analog-sensitive mutant Cbk1 kinase.
The nature of assay [15]: RAM signaling pathway blockade in yeast – S. cerevisiae, Pdr1DBD-CYC8 efflux-inhibited sensitized strain, primary screen (AID 1298;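 active means RAM network inhibition above 8.4% in each of two replicates, 3 SD over the compound average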;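 further: 0% = DMSO untreated cells without growth and 100% = 10 µM 1-NA-PP1 full growth; higher means more yeast growth rescued from 5-FOA killing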). Particulars: S. cerevisiae cbk1-as DSE1-URA3 strain, 5-FOA growth OD615, 2 d; at 50 µM; stronger effect = higher value.
Where [16] appears, read: H69AR cells + 2 uM doxorubicin, measured here: viability with 2 uM doxorubicin, stronger effect = lower value.
Setting [17] is: H69AR cells, compound alone cytotoxicity.

Results filed as inconclusive are left out. Activity calls are given as the source filed them.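 How the source made its calls, unless noted: active means inhibition over a set limit, the all-compound mean plus 3 SD, in both replicate runs; inconclusive means over that limit in just one replicate run; inactive means at or under that limit in both runs.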

Chain of Receptor tyrosine-protein kinase erbB-2 (Homo sapiens) (P04626 whole entry, looked up): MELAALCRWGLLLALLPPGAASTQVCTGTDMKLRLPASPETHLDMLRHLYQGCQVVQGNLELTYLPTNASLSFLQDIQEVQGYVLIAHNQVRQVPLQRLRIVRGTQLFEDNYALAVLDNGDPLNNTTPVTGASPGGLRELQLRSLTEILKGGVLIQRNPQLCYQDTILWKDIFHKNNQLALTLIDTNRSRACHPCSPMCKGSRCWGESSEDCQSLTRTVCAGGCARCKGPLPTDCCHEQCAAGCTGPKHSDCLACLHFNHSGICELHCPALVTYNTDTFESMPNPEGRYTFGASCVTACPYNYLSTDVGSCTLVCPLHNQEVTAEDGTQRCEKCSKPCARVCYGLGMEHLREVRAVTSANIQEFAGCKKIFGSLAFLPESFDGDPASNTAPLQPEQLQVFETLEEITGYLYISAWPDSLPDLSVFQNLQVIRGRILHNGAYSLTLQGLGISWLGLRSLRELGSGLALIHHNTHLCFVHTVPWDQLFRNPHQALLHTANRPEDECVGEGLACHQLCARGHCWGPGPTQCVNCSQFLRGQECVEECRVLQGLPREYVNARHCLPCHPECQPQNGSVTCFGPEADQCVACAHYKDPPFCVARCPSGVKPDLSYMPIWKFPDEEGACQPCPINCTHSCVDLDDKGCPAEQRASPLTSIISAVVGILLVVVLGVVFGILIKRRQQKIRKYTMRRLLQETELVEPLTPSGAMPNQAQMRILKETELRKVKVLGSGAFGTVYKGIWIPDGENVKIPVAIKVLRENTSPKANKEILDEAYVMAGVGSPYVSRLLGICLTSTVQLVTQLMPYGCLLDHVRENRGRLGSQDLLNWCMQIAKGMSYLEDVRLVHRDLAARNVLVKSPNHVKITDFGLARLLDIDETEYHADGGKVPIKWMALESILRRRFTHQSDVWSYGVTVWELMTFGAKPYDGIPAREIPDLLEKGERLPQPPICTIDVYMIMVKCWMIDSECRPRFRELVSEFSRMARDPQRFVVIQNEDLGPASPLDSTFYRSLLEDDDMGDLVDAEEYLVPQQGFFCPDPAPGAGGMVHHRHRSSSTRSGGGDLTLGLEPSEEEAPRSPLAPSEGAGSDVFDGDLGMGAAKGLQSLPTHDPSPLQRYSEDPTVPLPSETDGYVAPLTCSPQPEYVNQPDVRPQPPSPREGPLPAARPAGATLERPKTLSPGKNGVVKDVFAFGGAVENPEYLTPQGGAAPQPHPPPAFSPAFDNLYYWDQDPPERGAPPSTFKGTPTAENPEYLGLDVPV

As for `CC1=C(C)CC2C(=O)N(c3cccc4ccccc34)C(=O)C2C1` (stereo not given), the viability was 104% in [1]; 104% (inactive) in [3]; 80.1% (inactive) in [4]; 85.7% (inactive) in assay [5]; 83.2% in [6] (setting [16]); 85.7% in assay [6] (setting [17]). Moreover, the viability was 100% (inactive) in assay [12] and 96.5% (inactive) in assay [13]. For the same compound, the Her2 level in assay [2] is 114% (inactive). In addition, the differential viability (reversal) in [6] (H69AR cells + 2 uM doxorubicin) is 2.52% (inactive). The results for the inhibition in [7], in [8] and in [14] were -6.53% (inactive), -11.3% (inactive) and 0.295% (inactive), respectively. Also, the growth inhibition in assay [9] was 75.2% (active); in assay [10], 67.6% (active). In addition, the viability increase in assay [11] is -0.78% (inactive). Also, in assay [15], the RAM network inhibition is 2.23% (inactive).

For `O=C(Cc1cccs1)Nc1ccccc1NC(=O)Cc1cccs1`, the viability in assay [1] was 81%; in assay [3], 81% (inactive); in [4], 107% (inactive); in assay [5] it was 94.7% (inactive); in assay [6] (setting [16]), 91%; in [6] (setting [17]), 94.7%. The viability is 92% (inactive) in assay [12] and 91.9% (inactive) in assay [13]. Also, the Her2 level in [2] is 87.5% (inactive). In addition, in [6] (H69AR cells + 2 uM doxorubicin), the differential viability (reversal) is 3.74% (inactive). The figures for the inhibition in assay [7], in [8] and in assay [14] were -1.15% (inactive), -7.83% (inactive) and 0.905% (inactive), respectively. Further, the growth inhibition in assay [9] is -1.23% (inactive); in assay [10], -8.9% (inactive). In addition, the viability increase in assay [11] is -4% (inactive). Also, the RAM network inhibition in assay [15] is -0.25% (inactive).

Consider `CC1=C(C(=O)N2CCCCC2)C(c2cccs2)C2=C(CCCC2=O)N1` (stereo not given), for which the viability in assay [1] was 100%; in [3], 100% (inactive); in assay [4] it was 96.7% (inactive); in assay [5] it was 92.8% (inactive); in assay [6] (setting [16]), 91.7%; in assay [6] (setting [17]), 92.8%. In addition, the viability in assay [12] is 98.1% (inactive); in assay [13], 87% (inactive). In assay [2], the Her2 level was 174% (inactive). The differential viability (reversal) in assay [6] (H69AR cells + 2 uM doxorubicin) was 1.19% (inactive). Also, the inhibition is 0.13% (inactive) in [7], -5.67% (inactive) in assay [8] and 1.4% (inactive) in assay [14]. In addition, the growth inhibition in assay [9] is -7.14% (inactive); in [10] it was -3.55% (inactive). Also, in assay [11], the viability increase was -0.74% (inactive). In addition, in assay [15], the RAM network inhibition was -0.77% (inactive).

Consider `CCOC(=O)c1ccc(N2Cc3cc(C)c(C)cc3C2)cc1O`, for which the viability in assay [1] is 95.5%; in assay [3] it was 95.5% (inactive); in [4], 108% (inactive); in [5] it was 97.3% (inactive); in assay [6] (setting [16]), 92.9%; in [6] (setting [17]), 97.3%. Moreover, the viability in assay [12] was 107% (inactive); in assay [13], 93.8% (inactive). The Her2 level in assay [2] was 95.5% (inactive). Besides, the differential viability (reversal) in assay [6] (H69AR cells + 2 uM doxorubicin) is 4.4% (inactive). In addition, the inhibition was 4.27% (inactive) in assay [7], 10.3% (inactive) in assay [8] and 0.285% (inactive) in [14]. In addition, the growth inhibition was -10.9% (inactive) in [9] and -7.42% (inactive) in [10]. Besides, the viability increase in assay [11] was 2.66% (inactive). The RAM network inhibition in assay [15] is 1.88% (inactive).

On to `COC(=O)c1cc(OC)c(OC)cc1NC(=O)c1ccc(Br)o1`, for which the viability in assay [1] was 85.5%; in assay [3] it was 85.5% (inactive); in [4] it was 101% (inactive); in [5], 87.6% (inactive); in assay [6] (setting [16]) it was 93%; in assay [6] (setting [17]) it was 87.6%. The viability in assay [12] was 96% (inactive); in [13] it was 86.1% (inactive). In addition, in assay [2], the Her2 level was 84% (inactive). Moreover, the differential viability (reversal) in assay [6] (H69AR cells + 2 uM doxorubicin) is -5.39% (inactive). The inhibition in assay [7] is 0.13% (inactive); in assay [8] it was 3% (inactive); in assay [14] it was 3.2% (inactive). The growth inhibition in assay [9] was -14.5% (inactive); in [10] it was -3.21% (inactive). In addition, in assay [11], the viability increase was -0.2% (inactive). The RAM network inhibition in assay [15] is 4.75% (inactive).

One may read the viability as a read-out of living cells in per cent, often relative to untreated cells. A word on the inhibition: it is the drop in the measured response relative to a control, in per cent.
